Laboratory results as given in the supplement of paper PMC4466140.

Molecular target: AgAbp1
Assay: SPOT peptide array binding signal intensity (averaged, normalized) (arbitrary units (background-subtracted, floor 0; scale differs between SH3 domains)); higher = stronger binding of the SH3 domain to the peptide
Outline: (§1)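 GST-fused SH3 domains, from four yeast species, were produced in E. coli BL21(DE3) and captured on glutathione Sepharose. Membranes of cellulose carrying synthetic 15-mer peptides, in which cysteines had been replaced by serines, were exposed to each domain at 10 μg/ml overnight at 4°C in TBS-based blocking buffer. After anti-GST antibody, an HRP anti-mouse secondary and luminol, spots were imaged and quantified using Genespotter. Binding signal is normalized and background-subtracted spot intensity, averaged over replicates, in arbitrary units that differ between domains.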

Binder	SPOT peptide array binding signal intensity
GDHPKGPPPPPPPPD	≤ 0

Molecular target: AgBbc1
Assay: as above
Outline: as §1

Binder	SPOT peptide array binding signal intensity
GDHPKGPPPPPPPPD	≤ 0

Molecular target: AgBem1-D1
Assay: as above
Outline: as §1

Binder	SPOT peptide array binding signal intensity
GDHPKGPPPPPPPPD	≤ 0

Molecular target: AgBzz1-D1
Assay: as above
Outline: as §1

Binder	SPOT peptide array binding signal intensity
GDHPKGPPPPPPPPD	440

Molecular target: AgBzz1-D2
Assay: as above
Outline: as §1

Binder	SPOT peptide array binding signal intensity
GDHPKGPPPPPPPPD	43

Molecular target: AgCyk3
Assay: as above
Outline: as §1

Binder	SPOT peptide array binding signal intensity
GDHPKGPPPPPPPPD	≤ 0

Molecular target: AgFus1
Assay: as above
Outline: as §1

Binder	SPOT peptide array binding signal intensity
GDHPKGPPPPPPPPD	3

Molecular target: AgHof1
Assay: as above
Outline: as §1

Binder	SPOT peptide array binding signal intensity
GDHPKGPPPPPPPPD	≤ 0

Molecular target: AgHse1
Assay: as above
Outline: as §1

Binder	SPOT peptide array binding signal intensity
GDHPKGPPPPPPPPD	≤ 0

Molecular target: AgLsb1
Assay: as above
Outline: as §1

Binder	SPOT peptide array binding signal intensity
GDHPKGPPPPPPPPD	≤ 0

Molecular target: AgLsb4
Assay: as above
Outline: as §1

Binder	SPOT peptide array binding signal intensity
GDHPKGPPPPPPPPD	≤ 0

Molecular target: AgMyo5
Assay: as above
Outline: as §1

Binder	SPOT peptide array binding signal intensity
GDHPKGPPPPPPPPD	1010

Molecular target: AgNbp2
Assay: as above
Outline: as §1

Binder	SPOT peptide array binding signal intensity
GDHPKGPPPPPPPPD	3

Molecular target: AgRvs167
Assay: as above
Outline: as §1

Binder	SPOT peptide array binding signal intensity
GDHPKGPPPPPPPPD	≤ 0

Molecular target: AgSho1
Assay: as above
Outline: as §1

Binder	SPOT peptide array binding signal intensity
GDHPKGPPPPPPPPD	3

Molecular target: AgSla1-D1-D2
Assay: as above
Outline: as §1

Binder	SPOT peptide array binding signal intensity
GDHPKGPPPPPPPPD	≤ 0

Molecular target: AgSla1-D3
Assay: as above
Outline: as §1

Binder	SPOT peptide array binding signal intensity
GDHPKGPPPPPPPPD	699

Molecular target: CaAbp1-D1
Assay: as above
Outline: as §1

Binder	SPOT peptide array binding signal intensity
GDHPKGPPPPPPPPD	≤ 0

Molecular target: CaAbp1-D2
Assay: as above
Outline: as §1

Binder	SPOT peptide array binding signal intensity
GDHPKGPPPPPPPPD	≤ 0

Molecular target: CaBbc1
Assay: as above
Outline: as §1

Binder	SPOT peptide array binding signal intensity
GDHPKGPPPPPPPPD	≤ 0

Molecular target: CaBem1-D1
Assay: as above
Outline: as §1

Binder	SPOT peptide array binding signal intensity
GDHPKGPPPPPPPPD	≤ 0

Molecular target: CaBzz1-D1
Assay: as above
Outline: as §1

Binder	SPOT peptide array binding signal intensity
GDHPKGPPPPPPPPD	2370

Molecular target: CaBzz1-D2
Assay: as above
Outline: as §1

Binder	SPOT peptide array binding signal intensity
GDHPKGPPPPPPPPD	1470

Molecular target: CaCyk3
Assay: as above
Outline: as §1

Binder	SPOT peptide array binding signal intensity
GDHPKGPPPPPPPPD	4

Molecular target: CaFus1
Assay: as above
Outline: as §1

Binder	SPOT peptide array binding signal intensity
GDHPKGPPPPPPPPD	19

Molecular target: CaHof1
Assay: as above
Outline: as §1

Binder	SPOT peptide array binding signal intensity
GDHPKGPPPPPPPPD	≤ 0

Molecular target: CaHse1
Assay: as above
Outline: as §1

Binder	SPOT peptide array binding signal intensity
GDHPKGPPPPPPPPD	3.5

Molecular target: CaLsb1
Assay: as above
Outline: as §1

Binder	SPOT peptide array binding signal intensity
GDHPKGPPPPPPPPD	≤ 0

Molecular target: CaLsb4
Assay: as above
Outline: as §1

Binder	SPOT peptide array binding signal intensity
GDHPKGPPPPPPPPD	≤ 0

Molecular target: CaMyo5
Assay: as above
Outline: as §1

Binder	SPOT peptide array binding signal intensity
GDHPKGPPPPPPPPD	34

Molecular target: CaNbp2
Assay: as above
Outline: as §1

Binder	SPOT peptide array binding signal intensity
GDHPKGPPPPPPPPD	≤ 0

Molecular target: CaRvs167
Assay: as above
Outline: as §1

Binder	SPOT peptide array binding signal intensity
GDHPKGPPPPPPPPD	0.333

Molecular target: CaRvs167-3
Assay: as above
Outline: as §1

Binder	SPOT peptide array binding signal intensity
GDHPKGPPPPPPPPD	1

Molecular target: CaSho1
Assay: as above
Outline: as §1

Binder	SPOT peptide array binding signal intensity
GDHPKGPPPPPPPPD	≤ 0

Molecular target: CaSla1-D1-D2
Assay: as above
Outline: as §1

Binder	SPOT peptide array binding signal intensity
GDHPKGPPPPPPPPD	≤ 0

Molecular target: CaSla1-D3
Assay: as above
Outline: as §1

Binder	SPOT peptide array binding signal intensity
GDHPKGPPPPPPPPD	≤ 0

Molecular target: ScAbp1
Assay: as above
Outline: as §1

Binder	SPOT peptide array binding signal intensity
GDHPKGPPPPPPPPD	≤ 0

Molecular target: ScBbc1
Assay: as above
Outline: as §1

Binder	SPOT peptide array binding signal intensity
GDHPKGPPPPPPPPD	≤ 0

Molecular target: ScBem1-D1
Assay: as above
Outline: as §1

Binder	SPOT peptide array binding signal intensity
GDHPKGPPPPPPPPD	≤ 0

Molecular target: ScBzz1-D1
Assay: as above
Outline: as §1

Binder	SPOT peptide array binding signal intensity
GDHPKGPPPPPPPPD	1030

Molecular target: ScBzz1-D2
Assay: as above
Outline: as §1

Binder	SPOT peptide array binding signal intensity
GDHPKGPPPPPPPPD	≤ 0

Molecular target: ScCyk3
Assay: as above
Outline: as §1

Binder	SPOT peptide array binding signal intensity
GDHPKGPPPPPPPPD	≤ 0

Molecular target: ScFus1
Assay: as above
Outline: as §1

Binder	SPOT peptide array binding signal intensity
GDHPKGPPPPPPPPD	≤ 0

Molecular target: ScHof1
Assay: as above
Outline: as §1

Binder	SPOT peptide array binding signal intensity
GDHPKGPPPPPPPPD	≤ 0

Molecular target: ScHse1
Assay: as above
Outline: as §1

Binder	SPOT peptide array binding signal intensity
GDHPKGPPPPPPPPD	16

Molecular target: ScLsb1
Assay: as above
Outline: as §1

Binder	SPOT peptide array binding signal intensity
GDHPKGPPPPPPPPD	≤ 0

Molecular target: ScLsb2
Assay: as above
Outline: as §1

Binder	SPOT peptide array binding signal intensity
GDHPKGPPPPPPPPD	≤ 0

Molecular target: ScLsb3
Assay: as above
Outline: as §1

Binder	SPOT peptide array binding signal intensity
GDHPKGPPPPPPPPD	≤ 0

Molecular target: ScLsb4
Assay: as above
Outline: as §1

Binder	SPOT peptide array binding signal intensity
GDHPKGPPPPPPPPD	≤ 0

Molecular target: ScMyo3
Assay: as above
Outline: as §1

Binder	SPOT peptide array binding signal intensity
GDHPKGPPPPPPPPD	1170

Molecular target: ScMyo5
Assay: as above
Outline: as §1

Binder	SPOT peptide array binding signal intensity
GDHPKGPPPPPPPPD	1020

Molecular target: ScNbp2
Assay: as above
Outline: as §1

Binder	SPOT peptide array binding signal intensity
GDHPKGPPPPPPPPD	3

Molecular target: ScPex13
Assay: as above
Outline: as §1

Binder	SPOT peptide array binding signal intensity
GDHPKGPPPPPPPPD	7.63e-06

Molecular target: ScRvs167
Assay: as above
Outline: as §1

Binder	SPOT peptide array binding signal intensity
GDHPKGPPPPPPPPD	≤ 0

Molecular target: ScSho1
Assay: as above
Outline: as §1

Binder	SPOT peptide array binding signal intensity
GDHPKGPPPPPPPPD	≤ 0

Molecular target: ScSla1-D1-D2
Assay: as above
Outline: as §1

Binder	SPOT peptide array binding signal intensity
GDHPKGPPPPPPPPD	≤ 0

Molecular target: ScSla1-D3
Assay: as above
Outline: as §1

Binder	SPOT peptide array binding signal intensity
GDHPKGPPPPPPPPD	≤ 0

Molecular target: SpAbp1-D1
Assay: as above
Outline: as §1

Binder	SPOT peptide array binding signal intensity
GDHPKGPPPPPPPPD	≤ 0

Molecular target: SpBbc1
Assay: as above
Outline: as §1

Binder	SPOT peptide array binding signal intensity
GDHPKGPPPPPPPPD	≤ 0

Molecular target: SpBzz1-D1
Assay: as above
Outline: as §1

Binder	SPOT peptide array binding signal intensity
GDHPKGPPPPPPPPD	67

Molecular target: SpBzz1-D2
Assay: as above
Outline: as §1

Binder	SPOT peptide array binding signal intensity
GDHPKGPPPPPPPPD	2

Molecular target: SpCyk3
Assay: as above
Outline: as §1

Binder	SPOT peptide array binding signal intensity
GDHPKGPPPPPPPPD	≤ 0

Molecular target: SpHof1
Assay: as above
Outline: as §1

Binder	SPOT peptide array binding signal intensity
GDHPKGPPPPPPPPD	≤ 0

Molecular target: SpHof1-2
Assay: as above
Outline: as §1

Binder	SPOT peptide array binding signal intensity
GDHPKGPPPPPPPPD	≤ 0

Molecular target: SpHof1-3
Assay: as above
Outline: as §1

Binder	SPOT peptide array binding signal intensity
GDHPKGPPPPPPPPD	≤ 0

Molecular target: SpHse1
Assay: as above
Outline: as §1

Binder	SPOT peptide array binding signal intensity
GDHPKGPPPPPPPPD	1

Molecular target: SpLsb1
Assay: as above
Outline: as §1

Binder	SPOT peptide array binding signal intensity
GDHPKGPPPPPPPPD	≤ 0

Molecular target: SpLsb4
Assay: as above
Outline: as §1

Binder	SPOT peptide array binding signal intensity
GDHPKGPPPPPPPPD	≤ 0

Molecular target: SpMyo1
Assay: as above
Outline: as §1

Binder	SPOT peptide array binding signal intensity
GDHPKGPPPPPPPPD	1570

Molecular target: SpNbp2
Assay: as above
Outline: as §1

Binder	SPOT peptide array binding signal intensity
GDHPKGPPPPPPPPD	18.5

Molecular target: SpPex13
Assay: as above
Outline: as §1

Binder	SPOT peptide array binding signal intensity
GDHPKGPPPPPPPPD	≤ 0

Molecular target: SpRvs167
Assay: as above
Outline: as §1

Binder	SPOT peptide array binding signal intensity
GDHPKGPPPPPPPPD	≤ 0

Molecular target: SpSla1-D1-D2
Assay: as above
Outline: as §1

Binder	SPOT peptide array binding signal intensity
GDHPKGPPPPPPPPD	≤ 0

Molecular target: SpSla1-D3
Assay: as above
Outline: as §1

Binder	SPOT peptide array binding signal intensity
GDHPKGPPPPPPPPD	≤ 0
